# Source: PubChem BioAssay (NCATS)
# Active and inactive are the calls of the source. The call rests on the fitted dose curve.
# Assay: qHTS drug screen for cell cycle checkpoint inhibitors in PARPi-resistant BRCA-mutant ovarian cancer cell lines. (AID 1963452)
# Conditions: PEO1/OlaR viability, CellTiter-Glo luminescence, 96 h
# Outline: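 PEO1, PEO4 and PEO1/OlaR ovarian cancer cells, 600 per well, exposed 96 h at 37C to a dilution series. Viability read by CellTiter-Glo luminescence, normalized to DMSO and empty wells; activity summarized as Z-AUC.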
# Potency means the concentration at half of the fitted maximal effect.
row,SMILES,Potency
1,Cc1ccc(C(=O)N(CCCN)[C@@H](c2nc3cc(Cl)ccc3c(=O)n2Cc2ccccc2)C(C)C)cc1,9.8 nM (active)
2,CCC[C@H](Nc1nc(-c2ccc(NC(=O)NCC)c(OC)c2)ncc1C)c1cccnc1,8.7 nM (active)
3,Cc1ccc(C(=O)N(CCCN)[C@@H](c2oc3cc(Cl)ccc3c(=O)c2Cc2ccccc2)C(C)C)cc1,8710 nM (active)
4,CC1(C)CC(=O)c2c(C(F)(F)F)nn(-c3ccc(C(N)=O)c(NC4CCC(O)CC4)c3)c2C1 (stereo not given),219 nM (active)
5,COc1ccc(-c2ccc3ncc4c(c3c2)n(-c2ccc(N3CCNCC3)c(C(F)(F)F)c2)c(=O)n4C)cn1,123 nM (active)

# Same assay, conditions: PEO1/OlaR viability, CellTiter-Glo luminescence, 96 h; stronger effect = lower value
row,SMILES,Z-AUC
1,C#CCN(C)CC1=Cc2ccccc2Oc2ccccc21,-0.343 (inactive)
2,O=C1NC(=O)C(c2cnc3ccccn23)=C1c1cn2c3c(cccc13)CN(C(=O)N1CCOCC1)CC2,-1.3 (inactive)
3,COc1cc2c(cc1OC)CC(=O)N(CCCN(C)C[C@H]1Cc3cc(OC)c(OC)cc31)CC2,0.967 (inactive)
4,Clc1ccc(COC(Cn2ccnc2)c2ccc(Cl)cc2Cl)c(Cl)c1 (stereo not given),-0.245 (inactive)
5,CCCCOCCOc1nc(-c2ccc(C(=O)O)c(F)c2)sc1C,1.12 (inactive)
6,O=C(O)c1nc(=O)[nH]c(=O)[nH]1,0.306 (inactive)
7,C[C@H]1COC2=C1C(=O)C(=O)c1c2ccc2c1CCCC2(C)C,1.69 (inactive)
8,Cc1cn([C@@H]2C[C@@H](O)[C@H](CO)O2)c(=O)[nH]c1=O,0.721 (inactive)
9,CS(=O)(=O)c1ccc(C2=C(c3ccccc3)C(=O)OC2)cc1,0.327 (inactive)
10,Cc1ccccc1C(C(=O)NC1CCCCC1)N(C(=O)CNc1ccc(C#N)cc1)c1cccc(F)c1 (stereo not given),0.169 (inactive)
11,CCCCC(F)(F)[C@@]1(O)CC[C@H]2[C@H](CC(=O)[C@@H]2CCCCCCC(=O)O)O1,-0.514 (inactive)
12,CC[C@H](C=C[C@@H](C)[C@H]1CC[C@H]2[C@@H]3CC=C4C[C@@H](O)CC[C@]4(C)[C@@H]3CC[C@]12C)C(C)C,0.764 (inactive)
13,Cc1cc2c(cc1C1(c3ccc(C(=O)O)cn3)CC1)C(C)(C)CCC2(C)C,-0.226 (inactive)
14,CCOC(=O)[C@@H](N)CCC(=O)N[C@@H](CSCc1ccccc1)C(=O)N[C@@H](C(=O)OCC)c1ccccc1,1.2 (inactive)
15,CN1CCN2c3ncccc3Cc3ccccc3C2C1 (stereo not given),-0.118 (inactive)
16,NS(=O)(=O)c1cc(Cl)c(Cl)c(S(N)(=O)=O)c1,0.54 (inactive)
17,CCN(CCO)CCCOc1ccc2c(Nc3cc(CC(=O)Nc4cccc(F)c4)[nH]n3)ncnc2c1,-0.614 (inactive)
18,CN(C)CCN(C)C(=O)c1ccc(NC(=O)Nc2ccc(-c3nc(N4CCOCC4)c4ccn(CC(F)(F)F)c4n3)cc2)cc1,-1.1 (inactive)
19,CC(C)C[C@@H](N)[C@H](O)C(=O)N[C@H](C(=O)N[C@H](C(=O)N[C@@H](CC(=O)O)C(=O)O)C(C)C)C(C)C,-0.687 (inactive)
20,CCC[C@H](N[C@@H](C)C(=O)N1[C@@H]2CCCC[C@H]2C[C@H]1C(=O)O)C(=O)OCC,-0.443 (inactive)
21,O=C(O)C1=CC(O)C(O)[C@H](O)C1 (stereo not given in full),1.17 (inactive)
22,N#CC(c1ccc(Cl)cc1)c1c(Cl)cc(-n2ncc(=O)[nH]c2=O)cc1Cl (stereo not given),-0.392 (inactive)
23,COc1ccc(-c2nc3ccc(C4=NNC(=O)CC4C)cc3[nH]2)cc1 (stereo not given),-0.406 (inactive)
24,COc1cccc(OC)c1-c1cc(C(=O)NC2(C(=O)O)C3CC4CC(C3)CC2C4)nn1-c1ccnc2cc(Cl)ccc12 (stereo not given),1.24 (inactive)
25,CCC(=O)N1CCN(c2ccc(-n3c(=O)ccc4cnc5ccc(-c6cnc7ccccc7c6)cc5c43)cc2C(F)(F)F)CC1,-1.59 (inactive)
26,CCCCC[C@H](O)C=C[C@H]1[C@H](O)CC(=O)[C@H]1CC=CCCCC(=O)O,1.09 (inactive)
27,C[C@H](c1ccc(F)cc1CCCC(=O)O)N(c1cc(F)ccc1F)S(=O)(=O)c1ccc(Cl)cc1,-0.634 (inactive)
28,COc1ccnc(CS(=O)c2nc3ccc(OC(F)F)cc3[nH]2)c1OC (stereo not given),1.71 (inactive)
29,N#Cc1c(N(CC(=O)O)CC(=O)O)sc(C(=O)O)c1CC(=O)O,0.439 (inactive)
30,C=C1c2cccc(O)c2C(O)=C2C(=O)[C@@]3(O)C(O)=C(C(N)=O)C(=O)[C@@H](N(C)C)[C@@H]3[C@@H](O)[C@H]12,-0.114 (inactive)

# Same assay, conditions: PEO1/OlaR viability, CellTiter-Glo luminescence, 96 h; measured here: PEO1 parental Z-AUC; stronger effect = lower value
row,SMILES,Z-AUC
1,C#CCN(C)CC1=Cc2ccccc2Oc2ccccc21,-0.493
2,O=C1NC(=O)C(c2cnc3ccccn23)=C1c1cn2c3c(cccc13)CN(C(=O)N1CCOCC1)CC2,-1.91
3,COc1cc2c(cc1OC)CC(=O)N(CCCN(C)C[C@H]1Cc3cc(OC)c(OC)cc31)CC2,0.523
4,Cc1ccc(C(=O)N(CCCN)[C@@H](c2nc3cc(Cl)ccc3c(=O)n2Cc2ccccc2)C(C)C)cc1,-2.53
5,Clc1ccc(COC(Cn2ccnc2)c2ccc(Cl)cc2Cl)c(Cl)c1 (stereo not given),0.118
6,CCC[C@H](Nc1nc(-c2ccc(NC(=O)NCC)c(OC)c2)ncc1C)c1cccnc1,-2.97
7,CCCCOCCOc1nc(-c2ccc(C(=O)O)c(F)c2)sc1C,0.866
8,O=C(O)c1nc(=O)[nH]c(=O)[nH]1,-0.133
9,C[C@H]1COC2=C1C(=O)C(=O)c1c2ccc2c1CCCC2(C)C,1.64
10,Cc1cn([C@@H]2C[C@@H](O)[C@H](CO)O2)c(=O)[nH]c1=O,0.778
11,CS(=O)(=O)c1ccc(C2=C(c3ccccc3)C(=O)OC2)cc1,0.543
12,Cc1ccccc1C(C(=O)NC1CCCCC1)N(C(=O)CNc1ccc(C#N)cc1)c1cccc(F)c1 (stereo not given),0.0819
13,CCCCC(F)(F)[C@@]1(O)CC[C@H]2[C@H](CC(=O)[C@@H]2CCCCCCC(=O)O)O1,0.401
14,CC[C@H](C=C[C@@H](C)[C@H]1CC[C@H]2[C@@H]3CC=C4C[C@@H](O)CC[C@]4(C)[C@@H]3CC[C@]12C)C(C)C,1.79
15,Cc1cc2c(cc1C1(c3ccc(C(=O)O)cn3)CC1)C(C)(C)CCC2(C)C,0.647
16,CCOC(=O)[C@@H](N)CCC(=O)N[C@@H](CSCc1ccccc1)C(=O)N[C@@H](C(=O)OCC)c1ccccc1,1.04
17,Cc1ccc(C(=O)N(CCCN)[C@@H](c2oc3cc(Cl)ccc3c(=O)c2Cc2ccccc2)C(C)C)cc1,-2.6
18,CN1CCN2c3ncccc3Cc3ccccc3C2C1 (stereo not given),-0.0867

row,SMILES,Z-AUC
1,NS(=O)(=O)c1cc(Cl)c(Cl)c(S(N)(=O)=O)c1,0.261
2,CCN(CCO)CCCOc1ccc2c(Nc3cc(CC(=O)Nc4cccc(F)c4)[nH]n3)ncnc2c1,-0.629
3,CN(C)CCN(C)C(=O)c1ccc(NC(=O)Nc2ccc(-c3nc(N4CCOCC4)c4ccn(CC(F)(F)F)c4n3)cc2)cc1,-1.35
4,CC(C)C[C@@H](N)[C@H](O)C(=O)N[C@H](C(=O)N[C@H](C(=O)N[C@@H](CC(=O)O)C(=O)O)C(C)C)C(C)C,-0.6
5,CCC[C@H](N[C@@H](C)C(=O)N1[C@@H]2CCCC[C@H]2C[C@H]1C(=O)O)C(=O)OCC,-0.451
6,O=C(O)C1=CC(O)C(O)[C@H](O)C1 (stereo not given in full),1.52
7,N#CC(c1ccc(Cl)cc1)c1c(Cl)cc(-n2ncc(=O)[nH]c2=O)cc1Cl (stereo not given),-1.19
8,COc1ccc(-c2nc3ccc(C4=NNC(=O)CC4C)cc3[nH]2)cc1 (stereo not given),-0.248
9,COc1cccc(OC)c1-c1cc(C(=O)NC2(C(=O)O)C3CC4CC(C3)CC2C4)nn1-c1ccnc2cc(Cl)ccc12 (stereo not given),0.986
10,CCC(=O)N1CCN(c2ccc(-n3c(=O)ccc4cnc5ccc(-c6cnc7ccccc7c6)cc5c43)cc2C(F)(F)F)CC1,-1.67
11,CCCCC[C@H](O)C=C[C@H]1[C@H](O)CC(=O)[C@H]1CC=CCCCC(=O)O,0.516
12,C[C@H](c1ccc(F)cc1CCCC(=O)O)N(c1cc(F)ccc1F)S(=O)(=O)c1ccc(Cl)cc1,-0.271
13,COc1ccnc(CS(=O)c2nc3ccc(OC(F)F)cc3[nH]2)c1OC (stereo not given),1.02
14,CC1(C)CC(=O)c2c(C(F)(F)F)nn(-c3ccc(C(N)=O)c(NC4CCC(O)CC4)c3)c2C1 (stereo not given),-1.53
15,COc1ccc(-c2ccc3ncc4c(c3c2)n(-c2ccc(N3CCNCC3)c(C(F)(F)F)c2)c(=O)n4C)cn1,-2.24
16,N#Cc1c(N(CC(=O)O)CC(=O)O)sc(C(=O)O)c1CC(=O)O,0.76
17,C=C1c2cccc(O)c2C(O)=C2C(=O)[C@@]3(O)C(O)=C(C(N)=O)C(=O)[C@@H](N(C)C)[C@@H]3[C@@H](O)[C@H]12,-0.453
